Assay results as given in the supplement of paper PMC11732987, “Enantioselective OTUD7B fragment discovery through chemoproteomics screening and high-throughput optimisation” (Communications Chemistry, 2025).

Assays:
Assay in all cases: log2 ratio of Biotin-Ahx-Ub-VS probe labelling (fragment/DMSO); higher = less target engagement (more negative = stronger competition), active = hit call of the paper (q ≤ 0.05, log2 ratio ≤ -1)
Conditions in all cases: compound concentration: 200 uM; treatment time: 3 h
ALG13 = biological target: T1, ALG13 (UniProt Q9NP73)
T1 sequence (whole entry): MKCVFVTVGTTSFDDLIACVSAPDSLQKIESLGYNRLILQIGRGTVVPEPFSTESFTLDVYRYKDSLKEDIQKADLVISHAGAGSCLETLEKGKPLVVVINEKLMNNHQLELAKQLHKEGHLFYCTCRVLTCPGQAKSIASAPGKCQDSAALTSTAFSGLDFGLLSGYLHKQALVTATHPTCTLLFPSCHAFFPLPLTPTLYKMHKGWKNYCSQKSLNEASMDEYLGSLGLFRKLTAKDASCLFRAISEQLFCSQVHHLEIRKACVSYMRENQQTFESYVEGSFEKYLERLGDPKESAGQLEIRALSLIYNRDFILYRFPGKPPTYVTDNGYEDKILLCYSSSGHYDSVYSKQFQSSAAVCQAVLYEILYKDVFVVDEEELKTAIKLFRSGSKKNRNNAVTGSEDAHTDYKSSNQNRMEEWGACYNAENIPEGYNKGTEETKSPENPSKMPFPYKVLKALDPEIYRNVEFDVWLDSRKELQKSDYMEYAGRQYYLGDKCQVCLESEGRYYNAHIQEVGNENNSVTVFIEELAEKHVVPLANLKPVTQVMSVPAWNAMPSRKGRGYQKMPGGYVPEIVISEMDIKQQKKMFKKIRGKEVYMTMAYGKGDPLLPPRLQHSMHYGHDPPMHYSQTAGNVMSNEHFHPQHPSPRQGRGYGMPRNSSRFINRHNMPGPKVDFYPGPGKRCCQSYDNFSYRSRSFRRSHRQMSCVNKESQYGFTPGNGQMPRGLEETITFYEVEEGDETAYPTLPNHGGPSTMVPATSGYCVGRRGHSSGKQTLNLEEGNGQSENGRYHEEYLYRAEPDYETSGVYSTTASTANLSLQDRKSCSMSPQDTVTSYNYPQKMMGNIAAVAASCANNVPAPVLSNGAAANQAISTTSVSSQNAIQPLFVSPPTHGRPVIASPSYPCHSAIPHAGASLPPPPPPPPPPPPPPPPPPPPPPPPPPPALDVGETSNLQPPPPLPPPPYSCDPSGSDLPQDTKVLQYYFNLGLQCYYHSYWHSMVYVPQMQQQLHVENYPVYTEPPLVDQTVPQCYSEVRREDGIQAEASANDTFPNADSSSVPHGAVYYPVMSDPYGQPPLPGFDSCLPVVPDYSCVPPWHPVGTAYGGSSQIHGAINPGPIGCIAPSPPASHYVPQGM
Summary of the method: (§1)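 Fragment (200 µM) or vehicle was incubated for 3 h with triplicate HEK293T lysate samples of 495 µg, which were then treated with Biotin-Ahx-Ub-VS at 0.5 µM final for 1 h. Labelled DUBs were enriched on NeutrAvidin, digested with LysC and trypsin, and analysed by diaPASEF LC-MS/MS. Values are average log2 fragment/vehicle ratios from an unpaired t-test on global-median-normalised Spectronaut label-free quantities, using proteins with ≥2 unique peptides.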

ATXN3 = ATXN3 (UniProt P54252)
Summary of the method: as §1

BAP1 = biological target: T2, BAP1 (UniProt Q92560)
T2 sequence (whole entry): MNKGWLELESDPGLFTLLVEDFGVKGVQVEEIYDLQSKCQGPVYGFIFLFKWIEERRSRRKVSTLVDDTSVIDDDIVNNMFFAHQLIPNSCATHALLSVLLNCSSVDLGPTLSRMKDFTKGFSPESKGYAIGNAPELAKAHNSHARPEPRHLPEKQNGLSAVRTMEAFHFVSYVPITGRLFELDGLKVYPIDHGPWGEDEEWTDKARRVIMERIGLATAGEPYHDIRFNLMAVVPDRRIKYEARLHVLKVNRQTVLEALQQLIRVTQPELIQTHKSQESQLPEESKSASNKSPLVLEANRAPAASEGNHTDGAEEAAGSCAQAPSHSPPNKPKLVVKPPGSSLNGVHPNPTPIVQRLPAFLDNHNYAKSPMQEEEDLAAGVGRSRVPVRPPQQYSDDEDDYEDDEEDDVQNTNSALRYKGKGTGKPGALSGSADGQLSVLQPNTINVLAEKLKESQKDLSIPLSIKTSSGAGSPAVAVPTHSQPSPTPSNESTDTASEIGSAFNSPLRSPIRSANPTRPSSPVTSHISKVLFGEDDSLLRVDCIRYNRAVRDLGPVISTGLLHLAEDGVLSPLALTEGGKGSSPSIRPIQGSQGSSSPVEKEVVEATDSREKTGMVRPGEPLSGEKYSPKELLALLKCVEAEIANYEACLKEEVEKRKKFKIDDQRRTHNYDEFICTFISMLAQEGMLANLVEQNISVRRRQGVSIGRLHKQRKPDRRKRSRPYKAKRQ
Summary of the method: as §1

EIF3F = EIF3F (UniProt O00303)
Summary of the method: as §1

EIF3H = EIF3H (UniProt O15372)
Summary of the method: as §1

FAM105A = biological target: T3, FAM105A (UniProt Q9NUU6)
T3 sequence (whole entry): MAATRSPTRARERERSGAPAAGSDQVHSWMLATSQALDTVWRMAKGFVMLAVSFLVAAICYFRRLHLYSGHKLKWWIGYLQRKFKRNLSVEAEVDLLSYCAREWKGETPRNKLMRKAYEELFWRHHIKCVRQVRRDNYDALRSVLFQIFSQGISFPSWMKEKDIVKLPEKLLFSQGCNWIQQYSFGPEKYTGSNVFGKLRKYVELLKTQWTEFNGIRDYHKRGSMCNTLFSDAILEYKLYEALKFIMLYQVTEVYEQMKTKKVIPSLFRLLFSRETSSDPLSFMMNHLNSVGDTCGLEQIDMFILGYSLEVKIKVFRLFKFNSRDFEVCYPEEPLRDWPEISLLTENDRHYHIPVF
Summary of the method: as §1

OTUB1 = OTUB1 (UniProt Q96FW1)
Summary of the method: as §1

OTUD4 = biological target: T4, OTUD4 (UniProt Q01804)
T4 sequence (whole entry): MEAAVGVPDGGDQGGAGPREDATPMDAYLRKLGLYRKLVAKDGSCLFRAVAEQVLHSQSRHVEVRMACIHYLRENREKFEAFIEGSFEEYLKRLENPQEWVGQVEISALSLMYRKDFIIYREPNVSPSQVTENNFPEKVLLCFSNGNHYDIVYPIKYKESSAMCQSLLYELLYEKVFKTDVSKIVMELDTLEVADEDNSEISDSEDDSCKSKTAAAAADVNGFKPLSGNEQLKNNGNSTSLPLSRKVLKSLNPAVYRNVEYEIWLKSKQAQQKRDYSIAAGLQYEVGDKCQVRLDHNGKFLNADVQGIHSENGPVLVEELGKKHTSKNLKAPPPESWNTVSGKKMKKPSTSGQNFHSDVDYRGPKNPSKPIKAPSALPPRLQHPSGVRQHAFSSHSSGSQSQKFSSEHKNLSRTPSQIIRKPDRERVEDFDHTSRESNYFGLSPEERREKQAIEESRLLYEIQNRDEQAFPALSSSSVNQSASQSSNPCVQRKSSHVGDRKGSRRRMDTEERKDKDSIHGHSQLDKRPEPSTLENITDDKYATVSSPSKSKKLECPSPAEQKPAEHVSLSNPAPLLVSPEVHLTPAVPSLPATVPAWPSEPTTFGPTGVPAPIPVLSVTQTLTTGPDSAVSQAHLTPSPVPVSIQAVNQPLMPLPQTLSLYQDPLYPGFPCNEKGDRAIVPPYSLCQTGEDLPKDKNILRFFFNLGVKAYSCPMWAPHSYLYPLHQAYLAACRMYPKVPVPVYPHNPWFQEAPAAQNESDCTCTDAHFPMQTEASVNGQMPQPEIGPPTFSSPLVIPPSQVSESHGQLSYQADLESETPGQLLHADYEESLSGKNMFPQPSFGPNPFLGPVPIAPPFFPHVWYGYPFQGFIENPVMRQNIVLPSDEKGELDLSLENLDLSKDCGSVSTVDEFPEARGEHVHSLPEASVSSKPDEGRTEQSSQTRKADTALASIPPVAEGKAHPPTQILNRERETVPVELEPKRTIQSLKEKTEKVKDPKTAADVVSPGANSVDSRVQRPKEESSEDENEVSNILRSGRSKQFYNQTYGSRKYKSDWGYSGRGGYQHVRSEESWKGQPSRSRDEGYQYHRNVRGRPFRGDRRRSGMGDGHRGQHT
Summary of the method: as §1

OTUD5 = biological target: T5, OTUD5 (UniProt Q96G74)
T5 sequence (whole entry): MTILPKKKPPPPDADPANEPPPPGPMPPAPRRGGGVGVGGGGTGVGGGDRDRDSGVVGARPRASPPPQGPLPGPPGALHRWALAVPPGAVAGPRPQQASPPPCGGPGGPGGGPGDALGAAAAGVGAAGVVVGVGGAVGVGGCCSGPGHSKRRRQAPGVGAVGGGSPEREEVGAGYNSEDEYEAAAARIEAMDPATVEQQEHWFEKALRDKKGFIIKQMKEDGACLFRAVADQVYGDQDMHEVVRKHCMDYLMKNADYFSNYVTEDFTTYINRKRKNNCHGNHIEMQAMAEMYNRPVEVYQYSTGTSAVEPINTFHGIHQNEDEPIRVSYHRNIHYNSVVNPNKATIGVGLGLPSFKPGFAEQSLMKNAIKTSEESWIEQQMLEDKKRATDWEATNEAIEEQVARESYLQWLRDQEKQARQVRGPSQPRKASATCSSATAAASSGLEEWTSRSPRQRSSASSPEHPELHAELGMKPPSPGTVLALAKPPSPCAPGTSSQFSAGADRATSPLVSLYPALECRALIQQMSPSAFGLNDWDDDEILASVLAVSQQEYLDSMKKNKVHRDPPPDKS
Summary of the method: as §1

Measured: log2 ratio of Biotin-Ahx-Ub-VS probe labelling

Sequence of EIF3F (O00303 whole entry): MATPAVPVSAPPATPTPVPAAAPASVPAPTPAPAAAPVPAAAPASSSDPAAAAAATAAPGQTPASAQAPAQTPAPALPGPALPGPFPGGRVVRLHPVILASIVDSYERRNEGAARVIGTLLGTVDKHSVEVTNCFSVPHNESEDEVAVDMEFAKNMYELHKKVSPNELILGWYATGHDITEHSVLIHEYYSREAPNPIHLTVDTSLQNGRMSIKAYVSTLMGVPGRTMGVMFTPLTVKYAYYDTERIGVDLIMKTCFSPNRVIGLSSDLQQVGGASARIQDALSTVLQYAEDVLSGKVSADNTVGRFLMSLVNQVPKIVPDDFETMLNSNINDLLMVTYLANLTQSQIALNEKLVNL
Sequence of OTUB1 (Q96FW1 whole entry): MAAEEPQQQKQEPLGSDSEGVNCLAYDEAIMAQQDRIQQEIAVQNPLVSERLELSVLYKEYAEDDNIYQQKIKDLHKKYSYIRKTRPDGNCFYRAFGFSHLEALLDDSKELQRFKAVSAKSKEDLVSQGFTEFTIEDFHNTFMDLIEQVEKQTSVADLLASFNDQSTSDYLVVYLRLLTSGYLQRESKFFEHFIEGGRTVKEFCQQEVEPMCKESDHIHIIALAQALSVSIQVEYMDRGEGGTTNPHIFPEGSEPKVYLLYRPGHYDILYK
Sequence of ATXN3 (P54252 whole entry): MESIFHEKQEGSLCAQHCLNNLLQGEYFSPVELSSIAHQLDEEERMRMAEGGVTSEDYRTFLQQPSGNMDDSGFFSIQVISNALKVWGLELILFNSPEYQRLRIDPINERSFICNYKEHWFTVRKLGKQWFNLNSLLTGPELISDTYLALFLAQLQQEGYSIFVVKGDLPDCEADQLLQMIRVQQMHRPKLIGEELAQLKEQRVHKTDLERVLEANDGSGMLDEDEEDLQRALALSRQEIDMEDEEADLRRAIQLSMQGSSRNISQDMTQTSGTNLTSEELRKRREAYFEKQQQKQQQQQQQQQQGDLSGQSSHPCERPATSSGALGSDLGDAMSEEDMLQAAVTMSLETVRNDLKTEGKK
Sequence of EIF3H (O15372 whole entry): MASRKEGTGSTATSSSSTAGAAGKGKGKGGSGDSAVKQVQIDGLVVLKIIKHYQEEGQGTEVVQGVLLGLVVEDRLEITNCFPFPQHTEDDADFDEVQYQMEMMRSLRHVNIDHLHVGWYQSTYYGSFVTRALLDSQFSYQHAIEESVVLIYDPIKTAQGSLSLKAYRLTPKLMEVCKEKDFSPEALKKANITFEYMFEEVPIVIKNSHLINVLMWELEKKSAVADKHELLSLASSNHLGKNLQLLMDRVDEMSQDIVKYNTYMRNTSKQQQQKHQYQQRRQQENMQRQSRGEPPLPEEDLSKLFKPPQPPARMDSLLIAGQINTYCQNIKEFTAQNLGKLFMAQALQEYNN

CN(CCc1ncc(Br)cn1)C(=O)CCl.Cl
inactive: ALG13 -0.0179 | ATXN3 -0.617 | BAP1 -0.611 | EIF3F -0.295 | EIF3H 0.145 | FAM105A 0.245 | OTUB1 0.000215 | OTUD4 -0.616 | OTUD5 -0.588
